PubChem BioAssay (EPA / NIEHS)
Results filed as inconclusive are left out. Active and inactive are the calls of the source. How the source made its calls, unless noted: active means hit-call score of the fitted dose curve at least 0.9, where 1 is the maximum; inconclusive means response in the unintended direction; inactive means score below 0.9.

Key:
[1] = target: T1, Thyroid hormone receptor alpha (Rattus norvegicus) + Thyroid hormone receptor beta (Rattus norvegicus) (UniProt P18113+P63059); experiment: TOX21_TR_LUC_GH3_Agonist_Followup: Tox21 GH3 Thyroid Hormone Receptor Agonism Luciferase Follow-Up Assay (AID 2283939)
T1 sequence (P63059 whole entry, looked up): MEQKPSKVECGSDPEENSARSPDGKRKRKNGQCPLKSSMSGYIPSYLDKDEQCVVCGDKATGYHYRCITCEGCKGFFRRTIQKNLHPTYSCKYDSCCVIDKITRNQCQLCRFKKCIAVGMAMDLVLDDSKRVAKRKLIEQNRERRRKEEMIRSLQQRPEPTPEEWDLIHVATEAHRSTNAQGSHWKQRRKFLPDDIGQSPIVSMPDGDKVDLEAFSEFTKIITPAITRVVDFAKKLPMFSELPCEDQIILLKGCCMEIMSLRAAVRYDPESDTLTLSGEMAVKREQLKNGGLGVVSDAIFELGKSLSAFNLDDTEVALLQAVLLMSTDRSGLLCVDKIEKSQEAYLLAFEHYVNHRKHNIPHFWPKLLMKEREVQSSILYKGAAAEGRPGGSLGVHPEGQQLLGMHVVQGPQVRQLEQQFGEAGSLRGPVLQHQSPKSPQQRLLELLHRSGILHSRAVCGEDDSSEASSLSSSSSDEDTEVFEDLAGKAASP
T1 sequence (P18113 whole entry, looked up): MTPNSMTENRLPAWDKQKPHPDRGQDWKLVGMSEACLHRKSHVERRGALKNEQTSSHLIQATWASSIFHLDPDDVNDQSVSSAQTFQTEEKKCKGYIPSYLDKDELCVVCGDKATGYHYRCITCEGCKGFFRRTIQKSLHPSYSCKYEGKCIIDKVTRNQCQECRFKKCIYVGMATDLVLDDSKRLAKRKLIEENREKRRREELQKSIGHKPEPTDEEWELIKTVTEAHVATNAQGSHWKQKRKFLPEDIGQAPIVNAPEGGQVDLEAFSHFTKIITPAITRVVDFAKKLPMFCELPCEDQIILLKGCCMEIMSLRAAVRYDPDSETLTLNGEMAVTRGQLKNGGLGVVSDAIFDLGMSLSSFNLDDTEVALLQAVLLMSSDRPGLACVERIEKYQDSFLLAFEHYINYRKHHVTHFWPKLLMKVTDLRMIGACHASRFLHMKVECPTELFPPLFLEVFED
Experimental: TOX21_TR_LUC_GH3_Agonist_Followup is a secondary assay for specificity for the TOX21_TR_LUC_GH3_Agonist assay. TOX21_TR_LUC_GH3_Agonist_Followup is a cell-based, single-readout assay that uses GH3, a rat pituitary gland cell line, with measurements taken at 28 hours after chemical dosing in a 1536-well plate.TOX21_TR_LUC_GH3_Agonist_Followup is one of one assay component(s) measured or calculated from the TOX21_TR_LUC_GH3_Agonist_Followup assay. It is designed to make measurements of luciferase induction, a form of inducible reporter, as detected with bioluminescence signals by […] technology.Data from the assay component TOX21_TR_LUC_GH3_Agonist_Followup was analyzed into 1 assay endpoint. This assay endpoint, TOX21_TR_LUC_GH3_Agonist_Followup, was analyzed in the positive analysis fitting direction relative to DMSO as the negative control and baseline of activity. Using a type of inducible reporter, gain-of-signal activity can be used to understand changes in the reporter gene as they relate to the gene THRA and THRB in the GH3 cell line using a luciferase reporter. Furthermore, this assay endpoint can be referred to as a primary readout, because the performed assay has only produced 1 assay endpoint. This assay endpoint is designated followup because it was a confirmatory screen following the primary qHTS assay. […]

THRA (gene 7067) [2] = target: THRA (gene 7067) (UniProt P10827); experiment: TOX21_TRA_COA_Agonist_Followup_ratio: Tox21 Thyroid Hormone Receptor alpha Agonism through Coactivator Recruitment Follow-Up Assay, Ratio (AID 2283948; active means hit-call score of the fitted dose curve at least 0.9, where 1 is the maximum; inactive means score below 0.9)
Chain of THRA (gene 7067) (P10827 whole entry, looked up, the tested form may be a part): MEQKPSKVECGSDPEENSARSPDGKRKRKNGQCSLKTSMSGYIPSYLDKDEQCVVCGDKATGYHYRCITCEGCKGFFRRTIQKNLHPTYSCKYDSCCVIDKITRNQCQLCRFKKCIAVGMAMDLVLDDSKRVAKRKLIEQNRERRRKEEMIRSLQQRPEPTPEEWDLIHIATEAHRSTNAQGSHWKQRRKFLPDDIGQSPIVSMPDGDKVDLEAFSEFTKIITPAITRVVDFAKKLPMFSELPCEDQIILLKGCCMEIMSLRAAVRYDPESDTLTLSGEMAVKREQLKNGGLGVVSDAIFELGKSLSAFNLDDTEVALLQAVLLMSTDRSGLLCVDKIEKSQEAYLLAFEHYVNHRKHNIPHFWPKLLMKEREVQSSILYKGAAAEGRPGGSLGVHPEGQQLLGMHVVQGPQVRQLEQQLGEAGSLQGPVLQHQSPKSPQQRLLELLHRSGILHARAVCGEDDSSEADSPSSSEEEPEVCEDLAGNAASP
Outline: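 Follow-up specificity assay in which TRα ligand-binding domain, expressed as a GST fusion, recruits a fluorescein-labelled SRC-2 peptide. Energy transfer from a terbium anti-GST antibody gives the acceptor/donor ratio, fitted upward relative to DMSO.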

[3] = target: T1, Thyroid hormone receptor alpha (Rattus norvegicus) + Thyroid hormone receptor beta (Rattus norvegicus); experiment: TOX21_TR_LUC_GH3_Antagonist_Followup: Tox21 GH3 Thyroid Hormone Receptor Antagonism Luciferase Follow-Up Assay (AID 2283942)
Outline: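 In a GH3 luciferase reporter line, test chemicals spanning 92 uM to 5nM final are co-incubated 24 h with 1.0 nM T3. Activity is expressed as relative luminescence units and analysed relative to DMSO.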

PGR (gene 5241) [4] = target: PGR (gene 5241) (UniProt P06401); experiment: TOX21_PR_BLA_Followup_Antagonist_ratio: Tox21 HEK293 Progesterone Receptor (PR) Antagonism Beta-lactamase Follow-Up Assay, Ratio (AID 2283934);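 further: PR-UAS-bla HEK293T cells stimulated with 1 nM R5020 agonist for 16 hr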
Chain of PGR (gene 5241) (P06401 whole entry, looked up): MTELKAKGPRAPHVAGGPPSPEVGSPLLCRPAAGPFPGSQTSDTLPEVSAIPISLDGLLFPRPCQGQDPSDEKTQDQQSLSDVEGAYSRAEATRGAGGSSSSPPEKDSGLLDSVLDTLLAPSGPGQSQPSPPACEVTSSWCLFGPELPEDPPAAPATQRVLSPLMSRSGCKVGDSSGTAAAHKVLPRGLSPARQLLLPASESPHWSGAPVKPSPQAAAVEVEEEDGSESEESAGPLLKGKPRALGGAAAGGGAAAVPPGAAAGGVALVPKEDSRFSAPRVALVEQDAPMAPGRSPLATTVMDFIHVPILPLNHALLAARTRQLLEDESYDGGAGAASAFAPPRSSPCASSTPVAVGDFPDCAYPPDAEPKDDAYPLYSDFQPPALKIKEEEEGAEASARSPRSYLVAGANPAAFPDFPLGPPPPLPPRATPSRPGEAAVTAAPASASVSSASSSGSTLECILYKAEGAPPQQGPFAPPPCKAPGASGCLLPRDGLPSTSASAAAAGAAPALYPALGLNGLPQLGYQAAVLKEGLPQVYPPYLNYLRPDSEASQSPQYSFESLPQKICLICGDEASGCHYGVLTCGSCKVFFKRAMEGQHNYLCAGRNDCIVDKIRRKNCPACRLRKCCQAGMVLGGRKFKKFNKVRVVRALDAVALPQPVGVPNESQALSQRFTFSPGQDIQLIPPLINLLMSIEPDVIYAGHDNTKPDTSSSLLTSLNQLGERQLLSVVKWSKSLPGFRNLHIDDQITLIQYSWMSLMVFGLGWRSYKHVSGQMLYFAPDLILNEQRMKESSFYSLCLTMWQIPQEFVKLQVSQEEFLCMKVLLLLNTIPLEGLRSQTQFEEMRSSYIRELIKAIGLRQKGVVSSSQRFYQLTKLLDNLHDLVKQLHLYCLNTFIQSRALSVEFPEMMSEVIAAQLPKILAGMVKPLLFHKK
Outline: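 Readout is the blue/green (ch2/ch1) substrate cleavage ratio after 2 hours at room temperature, following 16 hr co-treatment of PR-bla HEK293T cells with compound and 1nM promegestone. Multiplexed CellTiter-Glo viability flags cytotoxicity; DMSO baseline.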

[5] = TOX21_PR_BLA_Followup_Antagonist_viability: Viability Assessment in the Tox21 HEK293 Progesterone Receptor (PR) Antagonism Beta-lactamase Follow-Up Assay (AID 2283936);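 further: cells exposed to compound with R5020 agonist for 16 h; hits lower the luminescence signal meaning cytotoxicity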
Outline: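 PR-UAS-bla HEK293T cells in medium with 2% charcoal-stripped FBS were treated with compounds plus R5020 for 16 hr at 37C. After the beta-lactamase read, CellTiter-Glo was added to the same wells and luminescence read after 30 min at room temperature.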

[6] = TOX21_PR_LUC_Followup_Antagonist_viability: Viability Assessment in the Tox21 HEK293 Progesterone Receptor (PR) Antagonism Luciferase Follow-Up Assay (AID 2283940)
Outline: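 Viability counter-readout: cellular ATP measured by luciferase luminescence after 16 h compound exposure at 37C of HEK293-PR-A-luc cells, which had been cultured in charcoal-stripped serum and seeded 5 h beforehand.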

[7] = TOX21_PR_LUC_Followup_Agonist_viability: Viability Assessment in the Tox21 HEK293 Progesterone Receptor (PR) Agonism Luciferase Follow-Up Assay (AID 2283941);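 further: loss of signal means cytotoxicity so actives lower viability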
Outline: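 Cytotoxicity counter-readout in the PR-A luciferase reporter line HEK293, with 16 h compound exposure at 37C after cells were cultured in charcoal-stripped serum. Cellular ATP quantified by CellTiter-Glo luminescence.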

[8] = TOX21_PR_BLA_Followup_Agonist_viability: Viability Assessment in the Tox21 HEK293 Progesterone Receptor (PR) Agonism Beta-lactamase Follow-Up Assay (AID 2283935);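 further: signal loss means lower viability so actives are cytotoxic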
Outline: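 Run multiplexed with the beta-lactamase FRET read, this endpoint measures ATP by CellTiter-Glo luminescence (30 min, room temperature). PR-UAS-bla HEK293T cells received compound 6 hr after plating and were then incubated 16 hr at 37C in 2% stripped serum.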

PGR (gene 5241) [9] = target: PGR (gene 5241) (UniProt P06401); experiment: TOX21_PR_LUC_Followup_Antagonist: Tox21 HEK293 Progesterone Receptor (PR) Antagonism Luciferase Follow-Up Assay (AID 2283938);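 further: curve fitted upward as signal gain over DMSO baseline despite antagonist label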
Description: TOX21_PR_LUC_Followup is a secondary assay for specificity for the TOX21_PR_BLA_Agonist assay. To differentiate true PR agonists from cytotoxic substances, this follow up assay is multiplexed with a cell viability assay.TOX21_PR_LUC_Followup_Antagonist is one of one assay component(s) measured or calculated from the TOX21_PR_LUC_Followup assay. It is designed to make measurements of luciferase induction, a form of inducible reporter, as detected with bioluminescence signals by CellTiter-Glo Luciferase-coupled ATP quantitation technologyData from the assay component TOX21_PR_LUC_Followup_Antagonist was analyzed into 1 assay endpoint. This assay endpoint, TOX21_PR_LUC_Followup_Antagonist, was analyzed in the positive analysis fitting direction relative to DMSO as the negative control and baseline of activity. […] Furthermore, this assay endpoint can be referred to as a primary readout, because the performed assay has only produced 1 assay endpoint. […]
Quality Control Precautions: Maintain cells below 85-90% confluence in culture medium. […] Then 4 uL of ONE-Glo reagent (Promega, Madison, WI) was added to each plate using a BioRAPTR Flying Reagent Dispenser (FRD) workstation (Beckman Coulter, Indianapolis, IN, USA) and luminescence was quantified on a ViewLux (PerkinElmer, Shelton, CT) plate reader after 30 min incubation at room temperature.

THRA (gene 7067) [10] = target: THRA (gene 7067) (UniProt P10827); experiment: TOX21_TRA_COA_Antagonist_Followup_ratio: Tox21 Thyroid Hormone Receptor alpha Antagonism through Coactivator Recruitment Follow-Up Assay, Ratio (AID 2283953)
Outline: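 GST-TRα LBD 2.5 nM, BSA 0.10%, + cpd; then FITC-SRC-2 peptide 200 nM + Tb-anti-GST Ab 2 nM. TR-FRET ratio 520/495 nm. Norm: DMSO = 0%, T3 = 100%.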

For `Cn1c(=O)c2[nH]cnc2n(C)c1=O`, the outcome [1] was “inactive” and the outcome (THRA (gene 7067) [2]) was “inactive”.

For `Nc1ccn([C@@H]2O[C@H](CO)[C@@H](O)[C@@H]2O)c(=O)n1`, the outcome [3] was “inactive”.

For `COc1cc2c(c(OC)c1OC)-c1ccc(OC)c(=O)cc1[C@@H](NC(C)=O)CC2`, the outcome [3] was “inactive”.

For `O=c1[nH]cnc2c1ncn2[C@H]1CC[C@@H](CO)O1`, the outcome (THRA (gene 7067) [2]) was “inactive”.

In the case of `NC(=O)N(O)[C@@H]1COc2cc(OCc3ccccc3)ccc21`, the outcome (PGR (gene 5241) [4]) is reported as “inactive”, the outcome [5] is reported as “inactive” and the outcome [6] is reported as “inactive”. For the same compound, the outcome [7] was “inactive”.

In the case of `CC(C)C(=O)Nc1ccc([N+](=O)[O-])c(C(F)(F)F)c1`, the AC50 (PGR (gene 5241) [4]) is reported as 46.1 µM (active), the outcome [8] is reported as “inactive” and the outcome [5] is reported as “inactive”. For the same compound, the outcome (PGR (gene 5241) [9]) was “inactive”, the outcome [6] was “inactive” and the outcome [7] was “inactive”.

For `Cc1nccn1-c1ccc(Sc2cccc(C3(C(N)=O)CCOCC3)c2)cc1`, the AC50 [3] was 32.9 µM (active) and the outcome (THRA (gene 7067) [10]) was “inactive”.
